Source: PubChem BioAssay AID743279 (National Center for Advancing Translational Sciences (NCATS), 2014)
In all, about 360,000 compounds went through this assay and about 17,000 (4.7%) were called active. Roughly 5% stayed inconclusive and do not appear here. The list comes from a sample in which actives are over-represented; it also holds similar structures and randomly drawn compounds. Values without a mark were called inactive. Cut-off read from the data, not from the text of the source: active = activity change below about -50%; inconclusive = mostly about -30% to -49%; inactive = weaker than that.

Test: qHTS for Inhibitors of Inflammasome Signaling: IL-1-beta AlphaLISA Primary Screen
Conditions: THP-1 LPS/ATP IL-1B secretion, 16 h; at 57.5 µM, stronger effect = lower value
Text: Inflammasomes are a set of intracellular multi-protein complexes that enable autocatalytic activation of inflammatory caspases and drive the innate immune response to counter harmful agents. […] A qHTS assay, based on AlphaLISA technology, was developed to screen the Molecular Libraries Small Molecule Repository (MLSMR) to look for novel inflammasome inhibitors. The assay detects IL-1B using AlphaLISA anti-IL-1B acceptor and donor beads. A decreased emission signal, indicating reduced IL-1B secretion, is the desired outcome for this assay. NIH Chemical Genomics Center [NCGC] NIH Molecular Libraries Probe Centers Network [MLPCN] MLPCN Grant: MH095513 Assay Provider: Shyam Biswal Ph.D., Johns Hopkins University Immunity. 2012 Jul 27;37(1):85-95. PMID: 22819042 [2] Curr Pharm Des. 2012;18(16):2320-8. PMID: 22390695
Three microliters containing 3000 THP-1 cells were dispensed into the wells of solid, white, tissue culture treated Greiner 1,536-well plates. Library compounds and positive control, Glyburide, were pin-transferred (23 nL) by a Kalypsys pin-tool equipped with a 1,536-pin array, resulting in final compound concentration ranges of 2.5 nM to 57.5 uM. After 1 hr of cell culture incubation (37 °C, 5% CO2), 1 microL of 1 microg/mL lipopolysaccharide (250 ng/mL, final) and 5 mM ATP (1.25 mM, final) were added to stimulate the cells. After 16 hr of cell culture incubation with the compounds, 1.5 uL of anti-IL-1B acceptor beads (6 ug/mL, final) and biotinylated antibody (0.6 nM, final) were added to the plate, followed by a 1 hr incubation at ambient temperature. To detect the secreted IL-1B, 1.5 uL of AlphaLISA SA-Donor beads (24 ug/mL, final) were added, followed by 30 min of incubation in the dark at ambient temperature. The AlphaLISA signal was read by a PerkinElmer EnVision plate reader with an ultrasensitive luminescence detector and 1536 Plate HTS AlphaScreen aperture (excitation of 680nm and emission of 615nm).
% is set by controls: 0 for no effect and ±100 for the full control effect.

SMILES | activity change
O=C(Nc1nnc(C2CC2)s1)c1ccccn1 | 12.6%
O=C(C1=C[C@H](c2coc3ccccc3c2=O)C[C@H](OCc2ccc(CO)cc2)O1)N1CCOCC1 | -3.08%
OC(COc1ccccc1)CN1CCN(c2cccc(Cl)c2)CC1 (stereo unspecified) | 14.3%
N#Cc1ccc(-c2ccc(Cl)cc2)nc1Oc1ccc(F)cc1 | 30%
CC(C)NC(=O)/C(C#N)=C\c1ccc(N(C)C)c(Br)c1 | -7.21%
CSCCC(NC(=O)c1ccco1)C(=O)NCCc1ccc(F)cc1 (stereo unspecified) | -9.3%
CCCC[C@@H]1CN=C(N)N1CCCC | 15.9%
O=C1[C@H]2[C@@H](c3ccc(C(F)(F)F)cc3)N[C@]3(CCCN(Cc4ccc(Br)cc4)C3=O)[C@H]2C(=O)N1Cc1ccccc1 | -13.1%
O=C(Nc1ccc2ccccc2c1)Nc1ccc2snnc2c1 | -98.9% (active)
CCOn1c(=O)c(=O)n(O)c2ccccc21 | 33.6%
O=C(NNc1cc(Cl)ccc1Cl)c1cccnc1Cl | -6.39%
CN1CCN(CCCNC(=O)c2ccc(/C=C3\Oc4ccccc4N(Cc4ccc(Cl)cc4)C3=O)cc2)CC1 | -78% (active)
CCOC(=O)c1ccccc1NC(=O)COC(=O)CCC(=O)N1CCOCC1 | -2.88%
Cc1ccc(S(=O)(=O)NCC(=O)N(CC(=O)NC(C)(C)C)Cc2cccs2)cc1 | 14.4%
CCCCNc1nc2c(c(=O)[nH]c(=O)n2C)n1CCOc1ccccc1 | 26.9%
O=C(Nc1ccccc1-c1nc2ccccc2[nH]c1=O)c1cccs1 | 7.39%
c1cnc(NC2C3CC4CC(C3)CC2C4)nc1 (stereo unspecified) | 16.6%
COC(=O)c1cc2c(N)c(C(=O)c3ccc(Cl)cc3)sc2nc1C(OC)OC | -7.51%
Clc1cccc(-c2nc3nc4ccccc4nc3n2Cc2ccco2)c1 | -17.2%

SMILES | activity change
C=C(C)C1CC=C(C)/C(=N\NC(=O)CNc2ccccc2OC)C1 (stereo unspecified) | -1.86%
COc1ccc(/C(C)=N\NC(=O)c2ccc(-c3ccccc3)cc2)c(F)c1 | 7.94%
CC(C)(C)c1cc(=O)n2c(nc3ccccc32)[nH]1 | -74.5% (active)
CC(C)(C)OC(=O)N1CCC(NC(=O)c2[nH]cnc2C(=O)N[C@@H](Cc2ccccc2)C(=O)OCc2ccccc2)CC1 | -58% (active)
O=C1c2cccnc2C(=O)N1Cc1cccs1 | 21.3%
COC(=O)C1=CN(Cc2ccc(OC)c(OC)c2)C=C(C(=O)OC)C1c1cccs1 | 17.5%
COc1ccc(NS(=O)(=O)c2ccc(C(=O)Nc3c(C)n(C)n(-c4ccccc4)c3=O)cc2)cc1 | -16.8%
COc1ccc(C(=O)N2CCCCC2c2cc(C(=O)Nc3ccc(F)c(Cl)c3)no2)cc1 (stereo unspecified) | -4.59%
CC(C)OCCCNc1ncnc2c1[nH]c1ccc(F)cc12 | -71% (active)
O=C(COC(=O)c1ccc([N+](=O)[O-])cc1Cl)NC(=O)c1ccccc1 | 0.699%
O=C1NC[C@H](CCCCN2CCN(CCc3ccccc3)C(=O)C2=O)N(CC2CCCCC2)C1=O | -14.3%
C=CCN1CCN(c2ccncc2S(=O)(=O)N2CCN(C)CC2)CC1 | -7.51%
O=C(NC1CCCCCC1)C1CCN(C(=O)c2ccc(Cl)cc2)CC1 | 9.37%
COc1c(F)c(F)c(-c2csc(N)n2)c(F)c1F | -14.1%
CCN(CC)CCCNC(=O)c1c(O)c2cc(F)cc3c2n(c1=O)C(C)CC3 (stereo unspecified) | 67.3%
O=C1Nc2ccccc2NC(c2ccc3c(c2)OCO3)=C1N(Cc1ccc(F)cc1)C(=O)c1ccco1 | -23.7%
NC(=O)COC(=O)/C=C/c1ccc2ccccc2n1 | -101% (active)
Cc1[nH]c2ccccc2c1C(=O)COC(=O)c1c(-c2ccccc2)noc1C | -59.9% (active)
CCCCCCCCCCOC(=O)Cn1c(COc2ccc(C)cc2)[n+](C)c2ccccc21 | -90.4% (active)

SMILES | activity change
COc1ccc(CCNS(=O)(=O)c2cccc([N+](=O)[O-])c2)cc1 | -12.5%
CONC(=O)c1cc(OCC(F)(F)F)ccc1OCC(F)(F)F | -0.808%
O=C1OCCC1=COCCCCOC=C1CCOC1=O | 2.81%
O=C(Nc1ccc(C2CC2(Cl)Cl)cc1)c1cccc([N+](=O)[O-])c1 (stereo unspecified) | -90.4% (active)
CC(=O)Nc1c2c(nn1-c1ccc(C)cc1C)CS(=O)C2 (stereo unspecified) | 13.7%
COC(=O)c1ccccc1N=NNc1ccc([N+](=O)[O-])cc1 | -18.2%
COc1cc(C(=O)N2CCN(C)CC2)cc(OC)c1OC | 42.7%
COc1ccc(-n2ncc3c(SCC(=O)NNC(C)=O)ncnc32)cc1 | -3.94%
COc1ccc(-c2ccc3c(c2)C2CC3CCN2CCC#N)cc1 (stereo unspecified) | 12.2%
COc1ccccc1OCCNC(=O)C(CCSC)NC(=O)COc1ccccc1 (stereo unspecified) | -18.9%
CCOC(=O)c1sc(NC(=O)CCN2CCOCC2)c(C(=O)OCC)c1C | 0%
O=C(Cc1ccc(Cl)cc1)c1ccccc1 | -14.1%
COc1ccc(C(O)C(O)(C(=O)OC(C)C)c2ccc(C)cc2)cc1 (stereo unspecified) | -21%
CCC1Nc2ncnc(N3CCN(c4ccccc4)CC3)c2N(Cc2ccc(Cl)cc2)C1=O (stereo unspecified) | -19.1%
CCc1nc2ccc(C(=O)NC3CCN(Cc4ccccc4)CC3)cn2c1N(C)CCN1CCOCC1 | -15.7%
CC1(C(=O)NS(=O)(=O)c2ccc3ccccc3c2)CCN1C(=O)C1(c2ccc(Cl)cc2)CCC1 (stereo unspecified) | 53.2%
CCOc1cc(-c2cc(-c3ccc(NC(C)=O)cc3)nc(N)c2C#N)ccc1O | -53.1% (active)
COc1ccccc1C(=O)N(C1=NC(C)CS1)c1ccc(Cl)cc1 (stereo unspecified) | -80.7% (active)
